{"source": "PubChem BioAssay", "note": "Calls of active or inactive are those of the source.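 How the source made its calls: active means compound whose remaining NAD level is above about 45 nM (limit read from the data); inactive means the rest.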"}
{"biological_target": "NAD(+) hydrolase SARM1 (Homo sapiens) (UniProt Q6SZW1)", "sequence (Q6SZW1 whole entry, looked up)": "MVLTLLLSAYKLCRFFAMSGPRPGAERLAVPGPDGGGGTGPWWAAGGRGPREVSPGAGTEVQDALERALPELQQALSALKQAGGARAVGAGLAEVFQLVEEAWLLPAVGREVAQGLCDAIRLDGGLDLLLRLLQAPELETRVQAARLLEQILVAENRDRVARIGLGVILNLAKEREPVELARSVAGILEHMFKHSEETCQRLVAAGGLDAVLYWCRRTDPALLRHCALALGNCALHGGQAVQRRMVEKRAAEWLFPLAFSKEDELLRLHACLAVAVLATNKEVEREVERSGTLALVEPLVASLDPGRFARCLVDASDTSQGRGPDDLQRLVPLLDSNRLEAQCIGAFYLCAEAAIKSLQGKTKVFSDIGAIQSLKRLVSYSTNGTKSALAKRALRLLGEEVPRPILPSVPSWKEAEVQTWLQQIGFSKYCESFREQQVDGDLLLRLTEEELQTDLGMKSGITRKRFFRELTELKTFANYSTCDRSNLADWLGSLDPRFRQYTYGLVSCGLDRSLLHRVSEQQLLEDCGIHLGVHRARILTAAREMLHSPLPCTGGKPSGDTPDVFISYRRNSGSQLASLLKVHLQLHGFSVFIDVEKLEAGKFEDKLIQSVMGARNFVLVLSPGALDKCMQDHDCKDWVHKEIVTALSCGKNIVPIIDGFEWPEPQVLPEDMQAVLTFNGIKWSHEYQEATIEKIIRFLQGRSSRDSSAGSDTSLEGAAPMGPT", "assay": "blocking NAD cleavage by SARM1 SAM-TIR – cell lysate, NAD-Glo luminescence (AID 1508614)", "conditions": "SAM-TIR HEK293T lysate NADase, at 1 µM, stronger effect = higher value"}
{"smiles": "CC(=O)c1ccc2c(c1)N(CCCN1CCN(CCO)CC1)c1ccccc1S2", "remaining NAD": "10 nM (inactive)"}
{"smiles": "CO/N=C(\\C(=O)N[C@@H]1C(=O)N2C(C(=O)O)=C(CSc3nnnn3C)CS[C@H]12)c1csc(N)n1", "remaining NAD": "10 nM (inactive)"}
{"smiles": "CC(C)CC(NC(=O)C(C)NC(=O)CNC(=O)C(NC=O)C(C)C)C(=O)NC(C)C(=O)NC(C(=O)NC(C(=O)NC(C(=O)NC(Cc1c[nH]c2ccccc12)C(=O)NC(CC(C)C)C(=O)NC(Cc1c[nH]c2ccccc12)C(=O)NC(CC(C)C)C(=O)NC(Cc1c[nH]c2ccccc12)C(=O)NC(CC(C)C)C(=O)NC(Cc1c[nH]c2ccccc12)C(=O)NCCO)C(C)C)C(C)C)C(C)C", "note": "(stereo not given)", "remaining NAD": "10 nM (inactive)"}
{"smiles": "CCCCCCCCCC[N+](C)(C)Cc1ccccc1", "remaining NAD": "10 nM (inactive)"}
{"smiles": "O=C(NCc1ccccc1)OCCO", "remaining NAD": "10 nM (inactive)"}
{"smiles": "Nc1ncnc(Nc2ccc(Cl)cc2)n1", "remaining NAD": "10 nM (inactive)"}
{"smiles": "CO[C@H]1C[C@H](O[C@@H]2/C(C)=C\\C[C@@H]3C[C@@H](C[C@]4(C=C[C@H](C)[C@@H](C(C)C)O4)O3)OC(=O)[C@@H]3C=C(C)[C@@H](O)[C@H]4OC/C(=C/C=C\\[C@@H]2C)[C@]43O)O[C@@H](C)[C@H]1O[C@H]1C[C@@H](OC)[C@H](NC(C)=O)[C@H](C)O1", "remaining NAD": "10 nM (inactive)"}
{"smiles": "C=C(C)[C@H]1CC=C(C)CC1", "remaining NAD": "10 nM (inactive)"}
{"smiles": "C[C@H]1C[C@H]2[C@@H]3CCC4=CC(=O)C=C[C@]4(C)[C@@]3(F)[C@@H](O)C[C@]2(C)[C@@]1(O)C(=O)COP(=O)(O)O", "remaining NAD": "10 nM (inactive)"}
{"smiles": "CC1/C=C/C=C/C=C/C=C/C=C/C=C/C=C/C(OC2O[C@H](C)[C@@H](O)[C@H](N)[C@@H]2O)CC(O)C(C(=O)O)C(O)CC(=O)CC(O)CC(O)CC(O)CC(=O)CCCC(=O)CC(=O)OC1C(C)CC(C)C(O)CC(=O)c1ccc(N)cc1", "note": "(stereo not given in full)", "remaining NAD": "10 nM (inactive)"}
{"smiles": "CN(N=O)C(=O)N[C@@H](C=O)[C@@H](O)[C@H](O)[C@H](O)CO", "remaining NAD": "10 nM (inactive)"}
{"smiles": "CCCCCCCCCCCCCCCC(=O)OC[C@H](O)[C@H]1OC(=O)C(O)=C1O", "remaining NAD": "10 nM (inactive)"}
{"smiles": "C/C=C(\\C)C(=O)OC1[C@H](OC(C)=O)C2(CO)C(CC1(C)C)C1=CCC3C4(C)CCC(O[C@@H]5O[C@H](C(=O)O)[C@@H](O[C@@H]6O[C@H](CO)[C@@H](O)[C@H](O)[C@H]6O)[C@H](O)[C@H]5O[C@H]5O[C@H](CO)[C@@H](O)[C@H](O)[C@H]5O)[C@](C)(CO)C4CCC3(C)[C@]1(C)C[C@H]2O", "note": "(stereo not given in full)", "remaining NAD": "10 nM (inactive)"}
{"smiles": "COc1cc(/C=C/C(=O)N2CCCCCCC2)cc(OC)c1OC", "remaining NAD": "10 nM (inactive)"}
{"smiles": "C[C@]12CC[C@@H]3c4ccc(OC(=O)c5ccccc5)cc4CC[C@H]3[C@@H]1CC[C@@H]2O", "remaining NAD": "10 nM (inactive)"}
{"smiles": "O=C(O)[C@H](O)[C@@H](O)[C@H](O)[C@H](O)CO", "remaining NAD": "10 nM (inactive)"}
{"smiles": "CCCCCCCCCC(=O)N[C@@H](Cc1c[nH]c2ccccc12)C(=O)N[C@@H](CC(N)=O)C(=O)N[C@@H](CC(=O)O)C(=O)N[C@@H]1C(=O)NCC(=O)N[C@@H](CCCN)C(=O)N[C@@H](CC(=O)O)C(=O)N[C@H](C)C(=O)N[C@@H](CC(=O)O)C(=O)NCC(=O)N[C@H](CO)C(=O)N[C@@H]([C@H](C)CC(=O)O)C(=O)N[C@@H](CC(=O)c2ccccc2N)C(=O)O[C@@H]1C", "remaining NAD": "10 nM (inactive)"}
{"smiles": "CC/C=C\\C/C=C\\C/C=C\\C/C=C\\C/C=C\\C/C=C\\CCC(=O)OCC", "note": "(tested in a mixture with another compound)", "remaining NAD": "10 nM (inactive)"}
{"smiles": "CCC(=O)Oc1ccc2c(c1)CC[C@@H]1[C@@H]2CC[C@]2(C)[C@@H](OC(=O)CC)CC[C@@H]12", "remaining NAD": "10 nM (inactive)"}
{"smiles": "Cn1c2ncnc-2c(O)n(C)c1=O", "remaining NAD": "10 nM (inactive)"}
{"smiles": "CCC(=O)OCC(=O)[C@@]1(OC(=O)CC)[C@H](C)C[C@H]2[C@H]3[C@H]([C@@H](O)C[C@@]21C)[C@@]1(C)C=CC(=O)C=C1C[C@H]3Cl", "remaining NAD": "10 nM (inactive)"}
{"smiles": "S=C1SCN(Cc2ccccc2)CN1Cc1ccccc1", "remaining NAD": "10 nM (inactive)"}
{"smiles": "C[C@]12CC[C@@H]3c4ccc(O)cc4CC[C@H]3[C@@H]1C[C@H](O)[C@@H]2O", "remaining NAD": "48 nM (active)"}
{"smiles": "O=C(O[C@H]1CN2CCC1CC2)N1CCc2ccccc2[C@@H]1c1ccccc1", "remaining NAD": "10 nM (inactive)"}
{"smiles": "Cc1ncc(COP(=O)([O-])[O-])c(CN(CCN(CC(=O)[O-])Cc2c(COP(=O)([O-])[O-])cnc(C)c2[O-])CC(=O)[O-])c1[O-].[H+].[H+].[H+].[Mn+2].[Na+].[Na+].[Na+]", "remaining NAD": "10 nM (inactive)"}
{"smiles": "C#C[C@]1(OC(C)=O)CC[C@H]2[C@@H]3CCC4=C/C(=N\\O)CC[C@@H]4[C@H]3CC[C@@]21CC", "remaining NAD": "10 nM (inactive)"}
{"smiles": "CC(=O)N1CCN(c2ccc(OC[C@@H]3CO[C@@](Cn4ccnc4)(c4ccc(Cl)cc4Cl)O3)cc2)CC1", "remaining NAD": "10 nM (inactive)"}
{"smiles": "CCCCCCCCCC(=O)N[C@H]1[C@H](Oc2c3cc4cc2Oc2ccc(cc2Cl)[C@@H](O[C@@H]2O[C@H](CO)[C@@H](O)[C@H](O)[C@H]2NC(C)=O)[C@@H]2NC(=O)[C@H](NC(=O)[C@@H]4NC(=O)[C@H]4NC(=O)[C@@H](Cc5ccc(c(Cl)c5)O3)NC(=O)[C@@H](N)c3ccc(O)c(c3)Oc3cc(O)cc4c3)c3ccc(O)c(c3)-c3c(OC4O[C@H](CO)[C@@H](O)[C@H](O)[C@@H]4O)cc(O)cc3[C@@H](C(=O)O)NC2=O)O[C@H](CO)[C@@H](O)[C@@H]1O", "note": "(stereo not given in full)", "remaining NAD": "10 nM (inactive)"}
{"smiles": "CO[C@@H]1[C@@H](O[C@@H]2O[C@H](C)[C@@H](O[C@H]3C[C@@](C)(O)[C@@H](O)[C@H](C)O3)[C@H](N(C)C)[C@H]2O)[C@@H](CC=O)C[C@@H](C)[C@@H](O[C@H]2CC[C@H](N(C)C)[C@@H](C)O2)/C=C/C=C/C[C@@H](C)OC(=O)C[C@H]1O", "remaining NAD": "10 nM (inactive)"}
{"smiles": "NC(=O)[C@@H]1CCCN1C(=O)[C@H](Cc1cnc[nH]1)NC(=O)[C@@H]1CCC(=O)N1", "remaining NAD": "10 nM (inactive)"}
